Source: PubChem BioAssay (EPA / NIEHS)
Records with an inconclusive call do not appear. More than one record can exist for a structure, and the calls need not agree. Active and inactive are the calls of the source. The calls were made as follows: active = hit-call score of the fitted dose curve at least 0.9, where 1 is the maximum; inconclusive = response in the unintended direction; inactive = score below 0.9.

biological target: Nucleoli Translocation, AR (gene 367) (UniProt P10275); test: UPITT_HCI_U2OS_AR_TIF2_Nucleoli_Agonist: University of Pittsburgh U2OS Androgen Receptor-Transcriptional Intermediary Factor 2 (AR-TIF2) Agonism High Content Imaging Assay for Nucleoli Translocation (AID 2283998)
Sequence (P10275 whole entry, looked up, the tested form may be a part): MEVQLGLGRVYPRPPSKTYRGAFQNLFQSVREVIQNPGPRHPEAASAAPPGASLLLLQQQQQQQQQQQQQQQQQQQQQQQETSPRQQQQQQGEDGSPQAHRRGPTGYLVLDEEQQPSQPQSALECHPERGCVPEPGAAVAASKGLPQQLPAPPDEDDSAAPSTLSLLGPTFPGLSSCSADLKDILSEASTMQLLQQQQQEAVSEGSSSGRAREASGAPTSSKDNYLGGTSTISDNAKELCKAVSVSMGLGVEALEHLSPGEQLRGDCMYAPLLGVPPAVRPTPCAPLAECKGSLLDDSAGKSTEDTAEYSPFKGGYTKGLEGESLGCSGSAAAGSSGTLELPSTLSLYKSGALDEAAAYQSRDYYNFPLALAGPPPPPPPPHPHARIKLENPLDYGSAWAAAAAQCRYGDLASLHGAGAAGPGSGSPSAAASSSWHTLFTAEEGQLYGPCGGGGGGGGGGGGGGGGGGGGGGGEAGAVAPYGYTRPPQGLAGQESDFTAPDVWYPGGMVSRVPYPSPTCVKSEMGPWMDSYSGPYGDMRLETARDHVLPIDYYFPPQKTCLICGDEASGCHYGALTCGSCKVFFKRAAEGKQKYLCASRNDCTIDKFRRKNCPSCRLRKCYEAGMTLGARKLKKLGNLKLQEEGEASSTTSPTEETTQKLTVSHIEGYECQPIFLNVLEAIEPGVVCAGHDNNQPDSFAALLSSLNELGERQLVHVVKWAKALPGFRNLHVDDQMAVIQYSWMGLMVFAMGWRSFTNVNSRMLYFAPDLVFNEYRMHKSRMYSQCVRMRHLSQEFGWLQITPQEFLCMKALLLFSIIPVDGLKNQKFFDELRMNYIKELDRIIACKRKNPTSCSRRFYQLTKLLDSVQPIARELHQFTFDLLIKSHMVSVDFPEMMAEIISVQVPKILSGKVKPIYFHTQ
From the text: UPITT_AR_TIF2_PPIB is a cell-based, high-content imaging assay that uses U2OS, a human osteosarcoma cell line, expressing a human androgen receptor fused to red fluorescent protein and the coactivator TIF2 fused to green fluorescent protein. UPITT_HCI_U2OS_AR_TIF2_Nucleoli_Agonist is one of four assay components measured from the UPITT_AR_TIF2_PPIB assay. It is designed to make measurements of red fluorescence localized in the nucleolar region of the cell nucleus as detected with high-content fluorescent imaging.Data from the assay component UPITT_HCI_U2OS_AR_TIF2_Nucleoli_Agonist was analyzed into 1 assay endpoint. This assay endpoint, UPITT_HCI_U2OS_AR_TIF2_Nucleoli_Agonist, was analyzed in the positive analysis fitting direction relative to DMSO as the baseline of activity. Using a type of binding reporter, measures of receptor for gain-of-signal activity can be used to understand the binding at the pathway-level as it relates to the gene AR.
Daughter plates containing 2 uL of 10 mM compounds in DMSO were prepared and replicated from the 384-well Library of Pharmacologically Active Compounds (LOPAC) master plates using the Bravo outfitted with a 384-well transfer head. Aluminum adhesive plate seals were applied with an Abgene Seal-IT 100 (Rochester, NY) plate sealer, and the plates were stored at -20 C in a Matrical MatriMinistore (Spokane, WA) automated compound storage and retrieval system. For screening, LOPAC daughter plates were withdrawn from -20C storage, thawed to ambient temperature, centrifuged 1-2 min at 50 g, and the plate seals were removed before the transfer of 98 uL of serum-free tissue culture medium (SFM) into wells using the BioTek Microflo liquid handler (BioTek, Winooski, VT) to generate a 200 uM intermediate stock concentration of library compounds (2.0% DMSO). The diluted compounds were mixed by repeated aspiration and dispensation using a 384-well P30 dispensing head on the Evolution P3 (EP3) liquid handling platform (PerkinElmer, Waltham, MA) and then 5 uL of diluted compounds was transferred to the wells of assay plates. In the LOPAC screen, compounds were individually tested at a final concentration of 20 uM (0.2% DMSO). After the diluted compounds had been transferred from the daughter plates to the primary HCS assay plates, aluminum adhesive plate seals were applied and the diluted daughter plates were stored frozen at -20C. To confirm active compounds identified in the primary screen, we withdrew the LOPAC daughter plates containing the 200 uM intermediate concentration of library compounds (2.0% DMSO) from -20C storage, thawed them to ambient temperature, centrifuged them for 1-2 min at 50 g, and removed the plate seals. A work list was generated to direct the Multiprobe Janus liquid handling platform (PerkinElmer) to cherry pick 75 uL from the wells of the diluted daughter plates that were flagged active in the primary screen and to reformat these into a 384-well plate hit confirmation daughter plate. Five microliters of primary HCS active compounds was then transferred into triplicate wells of assay plates using a 384-well P30 dispensing head on the Evolution P3 (EP3) liquid handling platform (PerkinElmer). […] Daughter plates containing 2 uL of the serially diluted compounds in DMSO were prepared and replicated from the 384-well serial dilution master plates using the Bravo outfitted with a 384-well transfer head. Aluminum adhesive plate seals were applied and plates were stored at -20C. For testing in the bioassays, daughter plates were withdrawn from -20C storage, thawed to ambient temperature, centrifuged for 1-2 min at 50 g, and the plate seals were removed before the transfer of 38 uL of SFM into wells using the BioTek Microflo liquid handler (BioTek) to generate an intermediate stock concentration of library compounds ranging from 1.95 to 500 uM (5.0% DMSO). […]

SMILES	outcome	AC50
ClC1=C(Cl)[C@]2(Cl)[C@H]3[C@H]([C@H](Cl)C(Cl)[C@@H]3Cl)[C@@]1(Cl)C2(Cl)Cl (stereo not given in full)	inactive	
C=COCCCl	inactive	
CNC(=O)Oc1cc(C)c(SC)c(C)c1	inactive	50 µM (active)
Clc1c(Cl)c(Cl)c2c(c1Cl)Oc1c(Cl)c(Cl)c(Cl)c(Cl)c1O2	inactive	
O=CNC(N1CCN(C(NC=O)C(Cl)(Cl)Cl)CC1)C(Cl)(Cl)Cl (stereo not given)	inactive	
O=C(NCNC(=O)NC1C(=O)NC(=O)N1CO)NC1C(=O)NC(=O)N1CO (stereo not given)	inactive	
COP(=S)(OC)SCC(=O)N(C)C=O	inactive	
C[n+]1ccc(-c2cc[n+](C)cc2)cc1	inactive	
Cc1ccc(C)c2ccccc12	inactive	
CCCCC(CC)COC(=O)c1cc(Br)c(Br)c(Br)c1Br (stereo not given)	inactive	
O=S1OC[C@@H]2[C@H](CO1)[C@]1(Cl)C(Cl)=C(Cl)[C@]2(Cl)C1(Cl)Cl (stereo not given in full)	inactive	
O=c1[nH]c2c(c(=O)n1C1CCCCC1)CCC2	inactive	
c1ccc2cc3c(cc2c1)-c1cccc2cccc-3c12	inactive	
CN(C)N	inactive	
